The nature of assay [1]: adipocyte viability effects, profiling panel, cell-based, 3T3-L1 adipocytes, calcein-AM fluorescence, 48 h, basal (AID 1163). The settings on record: 3T3-L1 adipocytes viability, higher = more signal.
Assay [2] is described as follows: HepG2 cell viability effects, profiling panel, calcein-AM fluorescence, 48 h, basal (AID 1164). The following applies: higher = more signal.
Assay [3] can be described thus: MM1S cell viability effects, profiling panel, calcein-AM fluorescence, 48 h, basal (AID 1165).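 Note: viability of MM1S multiple myeloma cells under basal unstimulated conditions.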 The settings on record: higher = more signal.
A short description of assay [4]: basal RPMI8226 viability, no added stimulus, profiling panel, cell-based, calcein-AM fluorescence, 48 h, PK04 Diversity Set (AID 1166).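 Note: cells grown under basal conditions without added stimulus.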 The following applies: RPMI8226 myeloma viability, higher = more signal.
The nature of assay [5]: basal HepG2 mitochondrial membrane potential changes, profiling panel, cell-based, JC-1 fluorescence, 24 h, 100 nL compound (AID 1167). The following applies: higher = more signal.
Assay [6] is described as follows: basal 3T3-L1 adipocyte mitochondrial potential changes, profiling panel, cell-based, JC-1 fluorescence, 3T3-L1 adipocytes, 24 h, 100 nL compound (AID 1168). The following applies: JC-1 mitochondrial fluorescence, higher = more signal, called active from +8 up or from −8 down.
Assay [7] is described as follows: basal RPMI8226 mitochondrial membrane potential changes, profiling panel, cell-based, JC-1 fluorescence, 24 h, 100 nL compound (AID 1169). The settings on record: RPMI8226 myeloma, JC-1 mitochondrial potential fluorescence, higher = more signal.
A short description of assay [8]: basal MM1S mitochondrial membrane potential changes, profiling panel, cell-based, JC-1 fluorescence, 24 h, 100 nL compound (AID 1170). The following applies: higher = more signal.
Assay [9] can be described thus: A549 lung cancer cell viability effects, profiling panel, resazurin fluorescence, 24 h, PK04 Diversity Set (AID 1171). The settings on record: higher = more signal, called active from +8 up or from −8 down. A general note: Resazurin is reduced to fluorescent resorufin, in cell work by metabolically active cells.
Assay [10] can be described thus: HepG2 liver cancer cell viability effects, profiling panel, resazurin fluorescence, 24 h, PK04 Diversity Set (AID 1172). The following applies: higher = more signal.
Assay [11] can be described thus: basal S. cerevisiae growth modulation, no modifier, primary screen, OD600, strain BY4716, 24 h, basal condition (AID 1173). The following applies: OD600, 24 h, higher = more signal, called active from +8 up or from −8 down.
A short description of assay [12]: MM1S myeloma cell viability, profiling panel, resazurin fluorescence, basal, 24 h, PK04 Diversity Set (AID 1174).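 Note: MM1S multiple myeloma cell line.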 The following applies: higher = more signal, called active from +8 up or from −8 down.
Assay [13] addresses Dihydroorotate dehydrogenase (quinone), mitochondrial (Plasmodium falciparum (isolate 3D7)) (UniProt Q08210). Put plainly: PfDHODH enzyme inhibitors, primary screen, biochemical, C-terminal His tag, absorbance 600 nm (AID 1175).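 Note: recombinant parasite enzyme with a five histidine tag at its C terminus.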 The settings on record: DCIP absorbance 600 nm, higher = more signal, called active from +8 up or from −8 down.
Assay [14] is described as follows: S. cerevisiae RM11-1a growth modifiers, primary screen, strain RM11-1a, OD600, basal, 24 h (AID 1177).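 Note: cultures grown under basal conditions with no added stressor.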 The settings on record: OD600, 24 h, higher = more signal, called active from +8 up or from −8 down.
Assay [15] in a line: E. coli acrAB mutant growth effects, primary screen, E. coli filamentation inducers, strain DRC39, OD650, 24 h (AID 1178).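 Note: growth measured as culture turbidity by optical density at 650 nm.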 The following applies: higher = more signal, called active from +8 up or from −8 down.
Assay [16] in a line: E. coli acrAB mutant growth effects, primary screen, E. coli filamentation inducers, strain DRC39, OD650, 48 h (AID 1179).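 Note: screen aims at cell division blockers that make cells filament.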 The settings on record: E. coli DRC39 delta-acrAB growth, higher = more signal, called active from +8 up or from −8 down.
Assay [17] can be described thus: RPMI8226 myeloma cell viability, profiling panel, resazurin fluorescence, basal, 24 h, PK04 Diversity Set (AID 1180).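 Note: RPMI8826 multiple myeloma cell line at 5000 cells per well.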 The settings on record: higher = more signal.
The target in assay [18] is E3 ubiquitin-protein ligase XIAP (Homo sapiens) (UniProt P98170). In words: XIAP binders, primary screen, biophysical, small-molecule microarray, fluorescence 635 nm (AID 1181).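 Note: score merges 667 nm emission and signal to noise over triplicate slides.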 The settings on record: small-molecule microarray binding, higher = more signal.
Sequence of E3 ubiquitin-protein ligase XIAP (Homo sapiens) (P98170 whole entry, looked up): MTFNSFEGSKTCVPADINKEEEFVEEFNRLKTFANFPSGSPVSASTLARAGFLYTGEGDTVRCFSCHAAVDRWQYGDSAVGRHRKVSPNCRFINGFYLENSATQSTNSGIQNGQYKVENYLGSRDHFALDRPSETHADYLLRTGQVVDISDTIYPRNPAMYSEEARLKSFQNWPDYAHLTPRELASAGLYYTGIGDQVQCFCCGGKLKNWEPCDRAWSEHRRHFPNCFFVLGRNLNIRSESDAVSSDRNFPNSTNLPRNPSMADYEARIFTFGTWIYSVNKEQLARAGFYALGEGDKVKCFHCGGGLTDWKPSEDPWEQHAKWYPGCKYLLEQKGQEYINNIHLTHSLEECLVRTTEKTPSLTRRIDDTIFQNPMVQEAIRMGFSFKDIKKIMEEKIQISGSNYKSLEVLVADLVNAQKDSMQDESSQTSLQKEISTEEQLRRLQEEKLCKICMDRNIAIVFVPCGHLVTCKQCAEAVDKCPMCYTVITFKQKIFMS
Assay [19] relates to XIP peptide (Xip251-270) binding. Put plainly: small-molecule binders of XIP peptide, primary screen, biochemical, small-molecule microarray, fluorescence 635/667 nm, 0.1 µg/mL protein (AID 1182). The settings on record: fluorescent protein binding, 635 nm, higher = more signal, called active from +8 up or from −8 down.
The test system of a further assay is XIP peptide (Xip251-270). Put plainly: small-molecule binders of XIP peptide, primary screen, biochemical, small-molecule microarray, fluorescence 635/667 nm, 0.5 µg/mL protein (AID 1183). The following applies: small-molecule microarray binding, fluorescence 635 nm; higher = more signal.

Activity calls are given as the source filed them.

Sequence of Dihydroorotate dehydrogenase (quinone), mitochondrial (Plasmodium falciparum (isolate 3D7)) (Q08210 whole entry, looked up): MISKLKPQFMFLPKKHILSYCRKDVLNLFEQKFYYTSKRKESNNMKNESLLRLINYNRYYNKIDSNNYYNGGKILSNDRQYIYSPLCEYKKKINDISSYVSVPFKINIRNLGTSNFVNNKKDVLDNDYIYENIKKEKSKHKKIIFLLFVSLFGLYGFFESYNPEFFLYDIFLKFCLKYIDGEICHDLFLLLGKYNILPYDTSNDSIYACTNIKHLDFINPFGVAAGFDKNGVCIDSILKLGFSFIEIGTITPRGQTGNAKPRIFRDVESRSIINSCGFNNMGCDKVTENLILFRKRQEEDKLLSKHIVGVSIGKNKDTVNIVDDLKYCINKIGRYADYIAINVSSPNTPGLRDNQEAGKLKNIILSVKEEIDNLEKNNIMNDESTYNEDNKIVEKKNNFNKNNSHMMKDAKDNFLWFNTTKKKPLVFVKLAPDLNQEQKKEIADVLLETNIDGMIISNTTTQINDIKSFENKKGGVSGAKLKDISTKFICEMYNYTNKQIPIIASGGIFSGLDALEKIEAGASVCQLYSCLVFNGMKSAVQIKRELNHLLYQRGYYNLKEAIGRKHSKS

For the molecule `COc1ccc(C#Cc2ccc3c(c2)[C@]2(C(=O)N3)[C@H](c3ccc(O)cc3)N3[C@H](c4ccccc4)[C@H](c4ccccc4)OC(=O)[C@H]3[C@@H]2C(N)=O)cc1`, the z-score in assay [1] was 1.39; in [2], -4.79; in assay [3] it was -3.41; in assay [4] it was -4.61; in assay [5], -2.81; in assay [6], -0.0696 (inactive). Also, the z-score in assay [7] was -1.32; in assay [8], -1.66; in [9] it was -1.62 (inactive); in assay [10], -0.424; in assay [11], -0.379 (inactive); in assay [12] it was -6.51 (inactive). The z-score in assay [14] was 1.47 (inactive); in assay [15], 0.277 (inactive); in assay [16], 0.464 (inactive); in assay [17], -6.8. In addition, the composite z-score was 0.255 (inactive) in assay [13], 0.237 in assay [18], 0.0982 (inactive) in assay [19] and 0.542 in the assay with XIP peptide (Xip251-270).
Regarding `COc1ccc([Si](C)(C)[C@@H]2[C@@H](CC(=O)N3CCC[C@H]3CO)O[C@]3(C(=O)N(Cc4ccc(N5CCC5=O)cc4)c4ccccc43)[C@H]2C)cc1`, the z-score in [1] was 0.592; in [2], -3.27; in [3], -2.7; in assay [4], -4.39; in assay [5], -1.56; in assay [6], 1.28 (inactive). Also, the z-score in [7] was -1.18; in [8] it was -1.66; in assay [9], -1.99 (inactive); in assay [10] it was -1.43; in assay [11], -1.17 (inactive); in assay [12], -2.01 (inactive). The z-score in [14] was 0.613 (inactive); in [15], 1.34 (inactive); in assay [16], 1.2 (inactive); in assay [17], -5.16. The composite z-score was -2.42 (inactive) in assay [13], -0.117 in [18], 1.15 (inactive) in [19] and 0.713 in the assay on XIP peptide (Xip251-270).
`C=C(/C(=C/C[C@H](OC(=O)c1ccncc1)c1cccc(OCCO)c1)c1cc(C(=O)OC)ccc1OC)C(C)C`: the z-score in [1] was 1.7; in assay [2] it was -0.712; in assay [3] it was -0.026; in assay [4], 0.566; in [5], 2.15; in assay [6], 0.746 (inactive). Also, the z-score is 0.0166 in [7]; 0.343 in [8]; 2.01 (inactive) in [9]; 0.731 in assay [10]; -0.177 (inactive) in assay [11]; 1.8 (inactive) in assay [12]. In addition, the z-score in assay [14] is -1.06 (inactive); in assay [15], 1.17 (inactive); in assay [16], 0.196 (inactive); in assay [17], 0.987. In addition, the composite z-score in assay [13] was -0.494 (inactive); in [18], -0.153; in assay [19], 0.236 (inactive); in the assay with XIP peptide (Xip251-270), 0.256.
As to `[N-]=[N+]=NCc1ccccc1C[C@]1(C(=O)NCc2ccccc2)N=C(c2ccc(OCCCO)cc2)O[C@H]1c1ccccc1`, the z-score in assay [1] was 0.457; in assay [2], -2.82; in [3] it was -2.07; in [4], -2.78; in [5], 0.671; in [6], 0.371 (inactive). Besides, the z-score in assay [7] is -0.819; in assay [8], -1.6; in assay [9], 0.225 (inactive); in [10] it was 0.643; in [11] it was 2.86 (inactive); in assay [12] it was -0.295 (inactive). The z-score in assay [14] is 4.01 (inactive); in [15] it was 3.49 (inactive); in assay [16] it was 1.24 (inactive); in assay [17], -0.29. Further, the composite z-score in assay [13] is 2.37 (inactive); in [18], 0.191; in assay [19], 0.279 (inactive); in the assay on XIP peptide (Xip251-270), -0.172.
For `O=C(NC1CC1)[C@@H]1c2ccccc2C(=O)N(Cc2ccccc2C(F)(F)F)[C@H]1c1ccc(CO)cc1`, the z-score in assay [1] was 1.59; in [2] it was 0.0356; in [3], -0.124; in assay [4] it was 0.702; in assay [5], 1.26; in assay [6] it was 0.387 (inactive). Also, the z-score in [7] was -0.0417; in assay [8], 0.65; in [9], 1.99 (inactive); in assay [10], 0.187; in assay [11], -0.844 (inactive); in assay [12], 1.55 (inactive). In addition, the z-score is -0.615 (inactive) in assay [14], 0.487 (inactive) in assay [15], -0.152 (inactive) in assay [16] and 1.98 in assay [17]. The composite z-score in assay [13] was 0.209 (inactive); in assay [18], -0.0848; in [19], 0.62 (inactive); with XIP peptide (Xip251-270), 0.618.
Turning to `C=CCC1(CC=C)C[C@H]2CO[C@H](c3ccc(OC)cc3)N2C1=O`, the z-score in assay [1] is 0.683; in assay [2] it was -0.88; in assay [3], 0.347; in [4], 0.0778; in assay [5] it was 0.872; in [6], 0.773 (inactive). Also, the z-score in [7] was -0.245; in assay [8], 0.278; in assay [9] it was 0.771 (inactive); in assay [10], 1.01; in assay [11], -4.05 (inactive); in [12] it was -1.19 (inactive). The z-score in assay [14] is -0.169 (inactive); in [15], 1.51 (inactive); in [16], 1.03 (inactive); in assay [17] it was 0.765. The composite z-score was 0.621 (inactive) in assay [13], -0.323 in [18], 0.842 (inactive) in [19] and 0.739 with XIP peptide (Xip251-270).
On to `C=CCC(OC(C)=O)[C@@H]1[C@@H](N(Cc2cccc3ccccc23)C(=O)c2cccc3ccccc23)c2cc(OCCCO)ccc2N1C(=O)Cc1ccc(OC)cc1` (stereo not given in full), for which the z-score is 2.56 in [1]; 0.486 in [2]; 1.7 in assay [3]; -1.28 in assay [4]; 3.07 in assay [5]; 0.451 (inactive) in assay [6]. Also, the z-score in assay [7] was 0.402; in assay [8], 0.779; in [9] it was -0.245 (inactive); in assay [10], 0.147; in assay [11] it was -3 (inactive); in [12] it was 1.09 (inactive). Moreover, the z-score in [14] was -1.48 (inactive); in assay [15] it was 1.35 (inactive); in assay [16] it was 0.717 (inactive); in assay [17], 0.301. The composite z-score in assay [13] is 0.848 (inactive); in assay [18] it was 0.108; in assay [19] it was 0.936 (inactive); with XIP peptide (Xip251-270) it was -0.314.
For the molecule `COC(=O)c1c(CC[C@@H](CO)NC(=O)Nc2ccc(OC)cc2)oc(C(=O)Cc2ccccc2)c1C(=O)OC`, the z-score is 1.01 in assay [1]; -0.255 in assay [2]; -0.581 in assay [3]; 0.141 in assay [4]; -0.115 in assay [5]; 0.695 (inactive) in assay [6]. Also, the z-score was -0.204 in assay [7]; 0.212 in [8]; 0.367 (inactive) in [9]; -0.325 in assay [10]; -2.3 (inactive) in assay [11]; 0.955 (inactive) in assay [12]. Also, the z-score in assay [14] was 1.22 (inactive); in [15] it was 1.46 (inactive); in assay [16] it was 0.987 (inactive); in [17] it was 0.173. Also, the composite z-score in assay [13] is -1.09 (inactive); in [18], -0.0525; in assay [19] it was 0.684 (inactive); with XIP peptide (Xip251-270), 0.678.
As to `[N-]=[N+]=NCc1ccccc1C[C@@]1(C(=O)O)N=C(c2ccc(OCCCO)cc2)O[C@@H]1c1ccccc1`, the z-score in assay [1] is 0.298; in assay [2], -0.187; in assay [3], -0.139; in [4], 0.0527; in assay [5] it was -0.586; in assay [6], 0.493 (inactive). For the same molecule, the z-score is -0.497 in assay [7]; 0.394 in assay [8]; 0.946 (inactive) in assay [9]; 0.458 in assay [10]; -3.34 (inactive) in assay [11]; 0.954 (inactive) in assay [12]. Further, the z-score in [14] was -1.01 (inactive); in [15] it was 2.63 (inactive); in assay [16] it was 1.26 (inactive); in assay [17], 0.903. Further, the composite z-score is 0.0567 (inactive) in assay [13], 0.188 in assay [18], 1.35 (inactive) in assay [19] and 0.687 with XIP peptide (Xip251-270).

(Values after PubChem BioAssay.)
